This passage reports composite z-score and z-score results from PubChem BioAssay.

Assay [1] in a line: small molecules captured by biotinylated probe aFSTL3 – biochemical, small-molecule microarray, fluorescence 635/667, stem cell growth factor project, primary screen (AID 1064).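 Note: measures binding of the biotinylated anti-FSTL3 antibody to printed compounds.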 The note with it: higher = more signal.
A short description of assay [2]: binders from COS7 lysate, DM2A8 probe, primary screen, torsin A project, cell lysate, small-molecule microarray, fluorescence 635/667 (AID 1065). The note with it: higher = more signal, COS7 lysate expressing mutant human TOR1A.
Assay [3] is described as follows: small molecules captured by biotinylated probe aFGF2 – biochemical, small-molecule microarray, fluorescence 635/667, stem cell growth factor project, primary screen (AID 1067).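 Note: measures binding of biotinylated aFGF2 protein to printed compounds on slides; z-score merges feature fluorescence and signal-to-noise across triplicate slides.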 The note with it: higher = more signal.
Assay [4] in a line: small molecules captured by biotinylated probe aFGF10 – biochemical, small-molecule microarray, fluorescence 635/667, stem cell growth factor project, primary screen (AID 1071).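 Note: score merges 667 nm spot intensity and signal to noise from triplicate slides.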 The note with it: higher = more signal.
Assay [5] addresses Neurogenic locus notch homolog protein 2 (Homo sapiens) (UniProt Q04721). Briefly: small molecules binding Notch2 protein – biochemical, small-molecule microarray, 635 nm fluorescence, stem cell growth factors, primary screen (AID 1073). The note with it: higher = more signal.
Assay [6] addresses Pro-neuregulin-1, membrane-bound isoform (Homo sapiens) (UniProt Q02297). Briefly: small molecules binding neuregulin-1 protein – biochemical, small-molecule microarray, fluorescence 635/667, psychiatric disease protein project, primary screen (AID 1075).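 Note: score combines 667 nm spot fluorescence with signal to noise.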 The note with it: NRG1 binding, 635 nm fluorescence, higher = more signal.
In assay [7] the test system is Neuregulin-1 EGF-like domain. Briefly: small molecules binding NRG1 EGF domain – biochemical, small-molecule microarray, 635 nm fluorescence, primary screen (AID 1081).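 Note: binding of the protein to compounds printed on small-molecule microarray slides.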 The note with it: higher = more signal.
Assay [8] is described as follows: FRG1 expression reporter modulators in myotubes – cell-based, C2C12 myotubes, firefly/Renilla luciferase, luminescence, FRG1 inhibition for FSHD, primary screen (AID 1084). The note with it: FRG1 promoter luciferase, higher = more signal, called active from +8 up or from −8 down.
Assay [9] is described as follows: small molecules captured by biotinylated probe aFST – biochemical, small-molecule microarray, fluorescence 635/667, stem cell growth factor project, primary screen (AID 1086).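 Note: score merges 667 nm fluorescence with signal-to-noise of each printed compound spot.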 The note with it: higher = more signal.
Assay [10] in a line: binders of probe aHhip on microarray, primary screen, stem cell growth factor project, biochemical, small-molecule microarray, fluorescence 635/667 (AID 1087).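 Note: score merges spot fluorescence at 667nm with spot signal to noise ratio.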 The note with it: higher = more signal.

The source made the active and inactive calls.

Sequence of Pro-neuregulin-1, membrane-bound isoform (Homo sapiens) (Q02297 whole entry, looked up, the tested form may be a part, canonical isoform): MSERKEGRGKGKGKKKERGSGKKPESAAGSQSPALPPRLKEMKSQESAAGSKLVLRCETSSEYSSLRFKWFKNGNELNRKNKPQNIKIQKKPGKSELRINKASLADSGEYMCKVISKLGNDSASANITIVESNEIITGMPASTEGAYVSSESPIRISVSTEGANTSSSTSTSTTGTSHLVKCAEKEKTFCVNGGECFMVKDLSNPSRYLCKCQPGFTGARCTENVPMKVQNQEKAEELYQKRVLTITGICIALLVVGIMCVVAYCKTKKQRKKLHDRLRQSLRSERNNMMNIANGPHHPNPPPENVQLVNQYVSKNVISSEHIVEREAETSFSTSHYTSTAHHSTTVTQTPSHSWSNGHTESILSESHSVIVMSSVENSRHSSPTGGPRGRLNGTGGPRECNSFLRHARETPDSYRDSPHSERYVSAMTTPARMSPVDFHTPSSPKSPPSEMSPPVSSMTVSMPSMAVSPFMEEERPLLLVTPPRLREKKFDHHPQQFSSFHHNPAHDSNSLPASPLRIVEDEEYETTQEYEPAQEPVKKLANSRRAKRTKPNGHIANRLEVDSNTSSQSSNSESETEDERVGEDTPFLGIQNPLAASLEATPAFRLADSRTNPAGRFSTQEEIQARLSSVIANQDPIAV
Sequence of Neurogenic locus notch homolog protein 2 (Homo sapiens) (Q04721 whole entry, looked up, canonical isoform): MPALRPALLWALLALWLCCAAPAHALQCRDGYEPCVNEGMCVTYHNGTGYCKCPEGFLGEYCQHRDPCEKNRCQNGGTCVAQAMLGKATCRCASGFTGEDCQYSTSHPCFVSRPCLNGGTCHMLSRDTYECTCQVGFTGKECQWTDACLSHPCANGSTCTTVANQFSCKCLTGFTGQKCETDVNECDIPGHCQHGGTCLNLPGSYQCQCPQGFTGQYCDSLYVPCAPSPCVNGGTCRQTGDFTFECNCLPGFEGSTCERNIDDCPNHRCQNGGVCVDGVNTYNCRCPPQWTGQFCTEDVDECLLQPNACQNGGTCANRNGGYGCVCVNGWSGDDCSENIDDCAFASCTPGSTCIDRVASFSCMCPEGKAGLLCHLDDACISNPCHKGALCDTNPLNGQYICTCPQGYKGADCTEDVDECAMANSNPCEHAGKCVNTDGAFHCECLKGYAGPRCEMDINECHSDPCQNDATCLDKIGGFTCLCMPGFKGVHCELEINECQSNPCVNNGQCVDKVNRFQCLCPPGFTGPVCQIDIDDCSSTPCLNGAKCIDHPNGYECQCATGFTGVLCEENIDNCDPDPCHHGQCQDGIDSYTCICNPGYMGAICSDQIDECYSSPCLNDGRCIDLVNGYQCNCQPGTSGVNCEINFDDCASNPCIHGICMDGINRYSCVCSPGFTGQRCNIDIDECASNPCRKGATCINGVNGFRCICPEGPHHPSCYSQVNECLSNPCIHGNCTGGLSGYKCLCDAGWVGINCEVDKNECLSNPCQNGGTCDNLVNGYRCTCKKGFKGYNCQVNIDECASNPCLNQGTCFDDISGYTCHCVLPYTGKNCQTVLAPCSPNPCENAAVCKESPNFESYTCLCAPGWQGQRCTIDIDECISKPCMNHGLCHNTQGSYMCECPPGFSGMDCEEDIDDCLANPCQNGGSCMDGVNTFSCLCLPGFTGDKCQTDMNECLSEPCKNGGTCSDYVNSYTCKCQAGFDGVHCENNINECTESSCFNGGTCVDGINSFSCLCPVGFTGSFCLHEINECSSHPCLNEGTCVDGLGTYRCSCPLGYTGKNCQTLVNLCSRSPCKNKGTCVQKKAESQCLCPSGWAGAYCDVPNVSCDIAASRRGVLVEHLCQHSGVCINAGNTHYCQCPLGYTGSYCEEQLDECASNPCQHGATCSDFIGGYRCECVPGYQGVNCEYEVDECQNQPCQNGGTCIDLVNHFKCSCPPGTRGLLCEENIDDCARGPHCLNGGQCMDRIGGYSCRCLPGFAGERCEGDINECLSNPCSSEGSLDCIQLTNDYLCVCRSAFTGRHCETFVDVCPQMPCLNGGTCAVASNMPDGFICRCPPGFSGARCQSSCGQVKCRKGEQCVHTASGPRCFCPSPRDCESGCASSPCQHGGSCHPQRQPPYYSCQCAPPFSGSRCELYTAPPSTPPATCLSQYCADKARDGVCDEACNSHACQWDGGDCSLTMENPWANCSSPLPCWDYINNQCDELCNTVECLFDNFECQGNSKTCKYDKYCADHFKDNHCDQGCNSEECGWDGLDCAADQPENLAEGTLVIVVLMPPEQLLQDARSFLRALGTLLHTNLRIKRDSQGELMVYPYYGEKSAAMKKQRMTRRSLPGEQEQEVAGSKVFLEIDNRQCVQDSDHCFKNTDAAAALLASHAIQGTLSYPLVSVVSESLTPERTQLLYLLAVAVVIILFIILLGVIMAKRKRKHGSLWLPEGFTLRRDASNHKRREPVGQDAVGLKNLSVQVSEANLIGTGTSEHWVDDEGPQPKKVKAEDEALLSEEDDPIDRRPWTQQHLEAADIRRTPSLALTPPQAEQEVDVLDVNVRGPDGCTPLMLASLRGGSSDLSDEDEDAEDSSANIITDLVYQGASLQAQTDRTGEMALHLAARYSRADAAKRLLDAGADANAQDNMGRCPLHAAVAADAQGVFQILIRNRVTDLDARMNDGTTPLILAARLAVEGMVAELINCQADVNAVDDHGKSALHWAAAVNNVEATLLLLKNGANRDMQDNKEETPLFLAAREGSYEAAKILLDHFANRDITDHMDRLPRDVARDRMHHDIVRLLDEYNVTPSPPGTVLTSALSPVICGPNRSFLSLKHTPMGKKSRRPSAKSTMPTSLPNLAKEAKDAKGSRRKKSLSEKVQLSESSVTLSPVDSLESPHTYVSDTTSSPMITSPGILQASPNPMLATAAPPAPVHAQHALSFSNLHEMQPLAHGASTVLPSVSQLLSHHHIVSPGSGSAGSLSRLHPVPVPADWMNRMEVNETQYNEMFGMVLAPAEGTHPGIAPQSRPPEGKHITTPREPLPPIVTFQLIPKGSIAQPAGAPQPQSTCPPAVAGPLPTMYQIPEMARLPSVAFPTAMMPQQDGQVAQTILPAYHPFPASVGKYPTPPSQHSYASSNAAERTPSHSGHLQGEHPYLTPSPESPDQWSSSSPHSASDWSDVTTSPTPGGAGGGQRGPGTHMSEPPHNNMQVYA

On to `[N-]=[N+]=NCc1ccccc1[C@@H]1OC(c2ccc(OCCCO)cc2)=N[C@]1(CCS(=O)(=O)c1ccccc1)C(=O)NCc1ccccc1`, for which the composite z-score in assay [1] was 0.985; in [2], 1.05; in assay [3], 0.289; in assay [4], 0.76; in assay [5] it was 1.5; in [6], 1.74. For the same molecule, the composite z-score in assay [7] was determined as 1.32; in assay [9], 1.89; in [10], 0.683. Also, the z-score in assay [8] is -2.83 (inactive).
For the molecule `[N-]=[N+]=NCc1ccccc1C[C@]1(C(=O)O)N=C(c2ccc(OCCCO)cc2)O[C@H]1c1ccccc1N=[N+]=[N-]`, the composite z-score in assay [1] is -0.146; in assay [2], 0.268; in [3], -0.0004; in assay [4], 0.833; in assay [5], 1.52; in [6] it was 1.78. The composite z-score in assay [7] was found to be 1.25; in assay [9] it was 0.921; in assay [10] it was 0.138. The z-score in assay [8] is -1.47 (inactive).
For the molecule `C=CC[C@@]1(C(=O)N(C)C)N=C(c2ccc(OCCCO)cc2)O[C@@H]1c1ccccc1N=[N+]=[N-]`, the composite z-score was 1.12 in assay [1]; 1.72 in assay [2]; 0.0732 in assay [3]; 0.622 in assay [4]; 0.984 in [5]; 1.52 in [6]. Also, the composite z-score was 1.29 in assay [7], 1.21 in [9] and 0.011 in assay [10]. Also, in assay [8], the z-score was 2.35 (inactive).
Consider `CN1C(=O)C2C=CC(C(O)c3ccc(I)cc3)N(N3CCCCC3)C2C1=O` (stereo not given), for which the composite z-score in assay [1] is 0.151; in [2], 0.235; in assay [3], 0.0671; in assay [4], 1.09; in [5] it was 1.71; in assay [6], 1.73. The composite z-score in assay [7] was 1.27; in assay [9], 1.4; in assay [10] it was -0.0346. The z-score in [8] is 1.14 (inactive).
On to `C=CCOC(=O)[C@H]1[C@@H]2C(=O)O[C@@H](c3ccccc3)[C@@H](c3ccccc3)N2[C@@H](c2ccc(OCCOC(=O)[C@@H]3C[C@@H]4C(=O)N[C@@H](CCCC[N+](C)(C)C)C(=O)N4[C@@H]3c3ccc(O)cc3)cc2)[C@]12C(=O)Nc1ccccc12`, for which the composite z-score in assay [1] was -0.518; in assay [2] it was 0.964; in [3], -0.0503; in [4], 0.439; in assay [5], 0.459; in [6] it was 0.206. For the same molecule, the composite z-score is 1.15 in [7], -0.367 in assay [9] and -0.0618 in assay [10]. In addition, the z-score in assay [8] was 0.277 (inactive).
As for `COc1cc(CO)cc(I)c1O[C@H]1C=C(C(=O)NCCO)C[C@@H](N(CCN2CCOCC2)C(=O)C2CCOC2)[C@@H]1O` (stereo not given in full), the composite z-score in [1] is -0.458; in [2] it was 0.158; in assay [3], -0.12; in assay [4], 0.501; in assay [5] it was -0.0056; in assay [6], -0.0813. The composite z-score in assay [7] is -0.479; in assay [9] it was 0.0409; in assay [10], 1.25. Besides, in assay [8], the z-score is -1.22 (inactive).
In the case of `O=C1NC(=O)C2C1C=CC(C(O)C(c1ccccc1)c1ccccc1)N2Nc1ccc(Cl)cc1Cl` (stereo not given), the composite z-score is 0.246 in assay [1]; -0.471 in assay [2]; 0.103 in assay [3]; 0.501 in [4]; 1.49 in assay [5]; 0.782 in [6]. Besides, the composite z-score in assay [7] came to 0.756; in [9], 1.44; in assay [10], 0.0373. In addition, the z-score in [8] was 1.04 (inactive).
As for `C=CCOC(=O)[C@H]1[C@@H]2C(=O)O[C@@H](c3ccccc3)[C@@H](c3ccccc3)N2[C@@H](c2ccc(OCCOC(=O)[C@H]3C[C@H]4C(=O)N5CCC[C@H]5C(=O)N4[C@H]3c3ccc(O)cc3)cc2)[C@]12C(=O)Nc1ccccc12`, the composite z-score was -0.168 in assay [1]; 0.847 in assay [2]; 0.0069 in assay [3]; 0.516 in [4]; 1.47 in assay [5]; 1.33 in assay [6]. In addition, the composite z-score came to 1.4 in [7], 0.0557 in assay [9] and 0.0881 in [10]. Further, the z-score in assay [8] is 1.31 (inactive).
